Experimental findings from the supplement of paper PMC3898565 are described below.

Structures are written as SMILES. ± gives the uncertainty stated by the source.

This assay relates to U87. The assay can be described thus: cell viability relative to vehicle control; higher = less growth inhibition (less active). Particulars: 10 µM; 72 h.
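Further: viable cell number estimated from Alamar Blue fluorescence read at 560/90, part of a single-dose primary screen of an FDA-approved drug library.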

A word on the cell viability: it is a read-out of living cells in per cent, often relative to untreated cells. Turning to `O=C(O)CCNC(=O)c1ccc(/N=N/c2ccc(O)c(C(=O)O)c2)cc1`, the cell viability stood at 99.6 ± 1.4%.

Regarding `NC(=O)c1cccnc1`, the cell viability stood at 104.5 ± 1%.

For the compound `Cc1nc(=O)c2cc(CN(C)c3ccc(C(=O)N[C@@H](CCC(=O)O)C(=O)O)s3)ccc2[nH]1`, the cell viability was 85.4 ± 1.4%.

In the case of `CN1CCC(=C2c3ccccc3CCc3sccc32)CC1` [Pizotyline], the cell viability turned out to be 94.7 ± 13%.

Consider `O=c1c(-c2ccccc2)c1-c1ccccc1` [diphenylcyclopropenone], for which the cell viability was 77.4 ± 6.9%.

`Cc1cccc(CCN2CCC(C(=O)c3ccc(NS(C)(=O)=O)cc3)CC2)n1`: the cell viability turned out to be 102.6 ± 0.96%.

Regarding `COCCCC/C(=N\OCCN)c1ccc(C(F)(F)F)cc1` [Fluvoxamine], the cell viability stood at 106 ± 1.5%.

For the compound `CC(=O)CCCCn1c(=O)c2c(ncn2C)n(C)c1=O` [Pentoxifylline], the cell viability is 101.9 ± 0.75%.

In the case of `Cc1c2oc3c(C)ccc(C(=O)N[C@@H]4C(=O)N[C@H](C(C)C)C(=O)N5CCC[C@H]5C(=O)N(C)CC(=O)N(C)[C@@H](C(C)C)C(=O)O[C@@H]4C)c3nc-2c(C(=O)N[C@@H]2C(=O)N[C@H](C(C)C)C(=O)N3CCC[C@H]3C(=O)N(C)CC(=O)N(C)[C@@H](C(C)C)C(=O)O[C@@H]2C)c(N)c1=O`, the cell viability is 16.2 ± 2.6%.

Consider `CCCc1c(OCCCCc2nnn[nH]2)ccc(C(C)=O)c1O`, for which the cell viability came to 104 ± 1.5%.

`Cc1c(O)cccc1C(=O)N[C@@H](CSc1ccccc1)[C@H](O)CN1C[C@H]2CCCC[C@H]2C[C@H]1C(=O)NC(C)(C)C`: the cell viability amounted to 102.1 ± 1%.

As to `Cc1ccnc2c1NC(=O)c1cccnc1N2C1CC1` [Viramune], the cell viability is 107 ± 3.4%.

For `CN(C)CCc1c[nH]c2ccc(C[C@H]3COC(=O)N3)cc12` [Zolmitriptan], the cell viability is 105 ± 1.6%.

For the compound `CCN(CC)CC1CCCCN1CC(=O)N1c2ccccc2C(=O)Nc2cccnc21` (stereo not drawn), the cell viability amounted to 110 ± 1.9%.

Take `NC(=O)OCC(COC(N)=O)c1ccccc1` [Felbamate]: the cell viability is 105.7 ± 1%.

Regarding `CNNCc1ccc(C(=O)NC(C)C)cc1` [Procarbazine], the cell viability came to 104.4 ± 0.86%.

On to `CN(Cc1cnc2nc(N)nc(N)c2n1)c1ccc(C(=O)N[C@@H](CCC(=O)O)C(=O)O)cc1`, for which the cell viability is 72.9 ± 0.73%.

On to `OCc1cc(C(O)CNCCCCCCOCCCCc2ccccc2)ccc1O` (stereo not drawn) [Salmeterol], for which the cell viability came out at 106 ± 1.1%.

Regarding `CNCC[C@@H](Oc1ccccc1C)c1ccccc1`, the cell viability worked out at 108.2 ± 1%.

Consider `Cn1nnc2c(C(N)=O)ncn2c1=O`, for which the cell viability was 106 ± 1.3%.

For the compound `CCOC(=O)c1ccc(OC(=O)CCCCCNC(=N)N)cc1` [Gabexate], the cell viability was 98.6 ± 3.2%.

Take `COCCOC(=O)C1=C(C)NC(C)=C(C(=O)OC(C)C)C1c1cccc([N+](=O)[O-])c1` (stereo not drawn): the cell viability came out at 103 ± 1.5%.

Take `C=CCc1ccc(O)c(-c2ccc(O)c(CC=C)c2)c1`: the cell viability came out at 100.7 ± 1%.

As to `O=C1CCc2ccc(OCCCCN3CCN(c4cccc(Cl)c4Cl)CC3)cc2N1`, the cell viability was 102 ± 1.1%.

As to `CC12CC3CC(C)(C1)CC(N)(C3)C2`, the cell viability came to 123 ± 1.4%.

As for `CC(=O)O[C@@]12CO[C@@H]1C[C@H](O)[C@@]1(C)C(=O)[C@H](O)C3=C(C)[C@@H](OC(=O)[C@H](O)[C@@H](NC(=O)OC(C)(C)C)c4ccccc4)C[C@@](O)([C@@H](OC(=O)c4ccccc4)[C@H]21)C3(C)C`, the cell viability turned out to be 45.2 ± 1.5%.

On to `COCC1=C(C(=O)OC(C)OC(=O)OC(C)C)N2C(=O)[C@@H](NC(=O)/C(=N\OC)c3csc(N)n3)[C@H]2SC1` (stereo partly drawn), for which the cell viability turned out to be 106 ± 1.6%.

For the compound `Nc1ccc(O)c(C(=O)O)c1` [5-Amino-2-hydroxy-benzoic acid], the cell viability was 102.5 ± 0.14%.

Regarding `NC(N)=NC(=O)c1nc(Cl)c(N)nc1N`, the cell viability came to 93.54 ± 0.1%.

On to `Clc1ccccc1C(c1ccccc1)(c1ccccc1)n1ccnc1`, for which the cell viability is 107.5 ± 0.99%.

Turning to `C[C@@H]1C[C@H]2[C@@H]3C[C@H](F)C4=CC(=O)C(Cl)=C[C@]4(C)[C@@]3(F)[C@@H](O)C[C@]2(C)[C@@]1(O)C(=O)CO`, the cell viability came to 102.1 ± 0.4%.

For `CCCN[C@H]1CCc2nc(N)sc2C1` [Pramipexole], the cell viability turned out to be 92.5 ± 8.8%.

Regarding `C=CC[C@@H]1/C=C(\C)C[C@H](C)C[C@H](OC)[C@H]2O[C@@](O)(C(=O)C(=O)N3CCCC[C@H]3C(=O)O[C@H](/C(C)=C/[C@@H]3CC[C@@H](O)[C@H](OC)C3)[C@H](C)[C@@H](O)CC1=O)[C@H](C)C[C@@H]2OC`, the cell viability was 101.8 ± 0.73%.

As for `CCN1CCC[C@H]1CNC(=O)c1cc(S(N)(=O)=O)ccc1OC`, the cell viability worked out at 102 ± 3.2%.

As for `CN1C(=O)CC[C@H]1c1cccnc1` [(-)-Cotinine], the cell viability came out at 94.6 ± 10%.

For `C[C@]12CCC(=O)C=C1CC[C@@H]1[C@@H]2CC[C@@]2(C)[C@H]1CC[C@]2(O)C(=O)CO`, the cell viability stood at 103.8 ± 0.18%.

Regarding `Nc1c2c(nc3c1CCC3)CCCC2`, the cell viability worked out at 97.1 ± 5.7%.

Consider `O=c1c(O[C@@H]2O[C@H](CO)[C@@H](O)[C@H](O)[C@H]2O)c(-c2ccc(O)c(O)c2)oc2cc(O)cc(O)c12` [Isoquercitrin], for which the cell viability is 104 ± 1.7%.

In the case of `CNCCCCOc1ccccc1Cc1ccccc1` [Bifemelane], the cell viability turned out to be 96.1 ± 9.1%.

As for `C[C@H]1COc2c(C3(N)CC3)c(F)cc3c(=O)c(C(=O)O)cn1c23`, the cell viability was 101.8 ± 0.5%.

In the case of `CC(=O)N1CCN(c2ccc(OCC3COC(Cn4ccnc4)(c4ccc(Cl)cc4Cl)O3)cc2)CC1` (stereo not drawn) [Ketoconazole], the cell viability turned out to be 94.3 ± 13%.

For the compound `CCOC(=O)N1CCC(=C2c3ccc(Cl)cc3CCc3cccnc32)CC1`, the cell viability is 102 ± 2.4%.

For the compound `CCCc1nc2c(C)cc(-c3nc4ccccc4n3C)cc2n1Cc1ccc(-c2ccccc2C(=O)O)cc1`, the cell viability was 98.3 ± 2.2%.

For the compound `Nc1nc2ccc(Cl)cc2c2nc(-c3ccco3)nn12`, the cell viability is 93.4 ± 5.3%.

For `O=C(NCCN1CCOCC1)c1ccc(Cl)cc1` [4-Chloro-N-(2-morpholin-4-yl-ethyl)-benzamide], the cell viability was found to be 80.9 ± 3.8%.

With `COC(=O)C1=C(C)NC(C)=C(C(=O)OCC(C)C)C1c1ccccc1[N+](=O)[O-]` (stereo not drawn) [Nisoldipine], the cell viability is 48.4 ± 5%.

As to `CC(C)(C)C(O)/C=C/c1ccc2c(c1)OCO2` (stereo not drawn) [Stiripentol], the cell viability was 105.6 ± 0.6%.

`COC(=O)C1=C(C)NC(C)=C(C(=O)OC(C)C)C1c1cccc2nonc12` (stereo not drawn): the cell viability is 104.2 ± 0.44%.

With `COC(=O)C1=C(C)NC(C)=C(C(=O)OC)C1c1ccccc1[N+](=O)[O-]`, the cell viability was 105 ± 1.4%.

Regarding `CN1CCc2cc(Cl)c(O)cc2[C@@H](c2ccccc2)C1`, the cell viability was 97.5 ± 6.3%.

On to `CC(N/C(=N\C#N)Nc1ccncc1)C(C)(C)C` (stereo not drawn) [Pinacidil monohydrate], for which the cell viability is 105 ± 1.1%.

Take `CC1CCN(CCCC(=O)c2ccc(F)cc2)CC1` [Metylperon]: the cell viability turned out to be 106 ± 1.2%.

Regarding `COc1cc(-c2ccc(=O)[nH]n2)ccc1OC(F)F`, the cell viability came to 111 ± 3.7%.

Consider `Cc1nc2ccccn2c(=O)c1CCN1CCC(C(=O)c2ccc(F)cc2)CC1`, for which the cell viability came out at 97.4 ± 1.5%.

With `COC(=O)Nc1nc2cc(C(=O)c3ccc(F)cc3)ccc2[nH]1`, the cell viability amounted to 30 ± 7.6%.

On to `O=C1N[C@H](C(=O)O)CS1` [4-Thiazolidinecarboxylic acid, 2-oxo-, (R)- [CAS]], for which the cell viability amounted to 101.1 ± 0.43%.

Take `COc1cc(C)c(Cc2cnc(N)nc2N)cc1OC`: the cell viability was 100 ± 1.7%.

Take `CCCc1nc(C)c2c(=O)nc(-c3cc(S(=O)(=O)N4CCN(CC)CC4)ccc3OCC)[nH]n12`: the cell viability amounted to 107.7 ± 0.41%.

For the compound `CN[C@H]1CC[C@@H](c2ccc(Cl)c(Cl)c2)c2ccccc21` [Sertraline], the cell viability came to 34.2 ± 3.8%.

With `CC#C[C@]1(O)CC[C@H]2[C@@H]3CCC4=CC(=O)CCC4=C3[C@@H](c3ccc(N(C)C)cc3)C[C@@]21C`, the cell viability worked out at 105 ± 1.6%.

Consider `c1ccc(-c2ccc(C(c3ccccc3)n3ccnc3)cc2)cc1` (stereo not drawn), for which the cell viability stood at 101 ± 1.2%.

As for `CN1CCCC(n2nc(Cc3ccc(Cl)cc3)c3ccccc3c2=O)CC1` (stereo not drawn), the cell viability is 99 ± 2.2%.

Take `C[C@]12CCC(=O)C=C1CC[C@@H]1[C@@H]2C(=O)C[C@@]2(C)[C@H]1CC[C@]2(O)C(=O)CO`: the cell viability is 102 ± 2.8%.

Take `OCCN1CCN(CCCN2c3ccccc3Sc3ccc(C(F)(F)F)cc32)CC1` [Fluphenazine]: the cell viability is 104.3 ± 0.93%.

For `NNCCc1ccccc1`, the cell viability stood at 104.4 ± 0.9%.

For the compound `O=C(O)C[C@H](O)C[C@H](O)/C=C/c1c(C2CC2)nc2ccccc2c1-c1ccc(F)cc1`, the cell viability turned out to be 28.6 ± 3.1%.

For `CC(C)C[C@H](NC(=O)[C@@H](O)[C@H](N)Cc1ccccc1)C(=O)O`, the cell viability came out at 97.13 ± 0.56%.

For the compound `O=c1n(CCCN2CCN(c3cccc(Cl)c3)CC2)nc2ccccn12`, the cell viability was 101 ± 1.3%.

On to `CC(=O)SCC(Cc1ccccc1)C(=O)NCC(=O)OCc1ccccc1` (stereo not drawn), for which the cell viability was determined as 103 ± 2%.

In the case of `CC(C)(C#N)c1cc(Cn2cncn2)cc(C(C)(C)C#N)c1`, the cell viability was 109 ± 1.3%.

Regarding `COC(=O)C[C@](O)(CCCC(C)(C)O)C(=O)O[C@@H]1C(OC)=C[C@]23CCCN2CCc2cc4c(cc2[C@H]13)OCO4`, the cell viability amounted to 10.3 ± 0.73%.

Consider `Oc1ccc(C2CNCCc3c2cc(O)c(O)c3Cl)cc1` (stereo not drawn), for which the cell viability came to 103 ± 2.8%.

As for `O=C(O)/C=C/c1ccc(Cn2ccnc2)cc1` [ozagrel], the cell viability came to 104 ± 1.2%.

On to `Cc1sc(N)c(C(=O)c2cccc(C(F)(F)F)c2)c1C`, for which the cell viability was found to be 109 ± 1.8%.

`CCCCC(=O)N(Cc1ccc(-c2ccccc2-c2nnn[nH]2)cc1)[C@H](C(=O)O)C(C)C`: the cell viability was 108 ± 3%.

On to `CN(C)CCOc1ccc(/C(=C(/CCCl)c2ccccc2)c2ccccc2)cc1`, for which the cell viability came out at 106 ± 1.8%.

For the compound `O=C(O[C@@H]1C[C@@H]2C[C@H]3C[C@H](C1)N2CC3=O)c1c[nH]c2ccccc12`, the cell viability is 105.8 ± 0.72%.

As to `C[C@H](N[C@@H](CCc1ccccc1)C(=O)O)C(=O)N1CCC[C@H]1C(=O)O`, the cell viability came out at 98.3 ± 1.7%.

For `N[C@@H](C(=O)N[C@@H]1C(=O)N2C(C(=O)O)=C(Cl)CS[C@H]12)c1ccccc1`, the cell viability turned out to be 104 ± 1.2%.

Consider `NC1CCN(c2cccc(Cl)n2)CC1`, for which the cell viability was determined as 97.7 ± 4%.

`CN(C)CCOC(c1ccccc1)c1ccccc1` [Diphenhydramine]: the cell viability turned out to be 103 ± 1.1%.

`C#C[C@]1(O)CC[C@H]2[C@@H]3[C@H](C)CC4=C(CCC(=O)C4)[C@H]3CC[C@@]21C`: the cell viability turned out to be 106 ± 2.1%.

For `C/C=C1\[C@H]2C=C(C)C[C@]1(N)c1ccc(=O)[nH]c1C2`, the cell viability turned out to be 106.5 ± 0.73%.

For `CC(C)NCC(O)COc1ccc(CCOCC2CC2)cc1` (stereo not drawn) [Betaxolol], the cell viability came to 100.4 ± 0.2%.

`CCCCCCNC(=O)n1cc(F)c(=O)[nH]c1=O`: the cell viability is 55.1 ± 2.6%.

Regarding `Fc1ccc([C@@H]2CCNC[C@H]2COc2ccc3c(c2)OCO3)cc1`, the cell viability is 104.5 ± 1%.

Regarding `O=C1c2c(O)cc(O)cc2O[C@H](c2ccc(O)c(O)c2)[C@H]1O` (racemic), the cell viability worked out at 85.3 ± 2.2%.

Turning to `COc1ccc(CC2c3cc(OC)c(OC)cc3CC[N+]2(C)CCC(=O)OCCCCCOC(=O)CC[N+]2(C)CCc3cc(OC)c(OC)cc3C2Cc2ccc(OC)c(OC)c2)cc1OC` (stereo not drawn), the cell viability was found to be 110 ± 0.2%.
